# Bioassay records: PubChem BioAssay, Sanford-Burnham Center for Chemical Genomics
# CYP2C19 act: cytochrome P450 2C19 (human) activation; AID 1025; activation factor at 5 µM; 96,000 tested, under 10 active; recombinant CYP2C19, luciferin-H EGE luminescence; stronger effect = higher value; 0 = fully inhibited enzyme, 1 = untreated enzyme;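 active = activation factor of at least 2 at 5 µM in the primary screen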;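 note: 0 = wells with 2.5 mM tranylcypromine and 1 = vehicle-only wells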
# CYP2C9 activ: CYP2C9 (human) activation | P11712 | recombinant CYP2C9, luciferin-H conversion, luminescence; stronger effect = higher value; factor 1 = untreated enzyme, 0 = blocked | activation factor at 5 µM | 96,000 tested, 1.4% active | AID 1024;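 active = activation factor of 2 or more for CYP2C9 at a 5 µM dose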;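 note: 0 = sulfaphenazole-blocked wells and 1 = vehicle-only wells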
# Target sequence (P11712 whole entry, looked up): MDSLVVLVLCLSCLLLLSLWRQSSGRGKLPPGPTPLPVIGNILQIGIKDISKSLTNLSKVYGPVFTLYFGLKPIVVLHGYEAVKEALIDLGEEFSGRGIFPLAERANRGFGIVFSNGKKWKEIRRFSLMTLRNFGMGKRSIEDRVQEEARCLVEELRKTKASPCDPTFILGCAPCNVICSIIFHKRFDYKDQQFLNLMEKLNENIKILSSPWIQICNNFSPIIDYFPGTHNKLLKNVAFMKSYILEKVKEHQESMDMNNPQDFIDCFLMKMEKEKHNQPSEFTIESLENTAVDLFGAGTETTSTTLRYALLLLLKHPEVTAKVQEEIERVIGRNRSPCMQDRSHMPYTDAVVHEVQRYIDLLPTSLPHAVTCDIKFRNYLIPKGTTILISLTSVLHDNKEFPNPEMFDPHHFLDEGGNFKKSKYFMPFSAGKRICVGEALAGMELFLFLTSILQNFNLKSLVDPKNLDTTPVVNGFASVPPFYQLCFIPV
# CD11b adhes inh: inhibitors of human CD11b/CD18 binding to fibrinogen; AID 1497; P05107+P11215; 93,000 tested, 0.54% active; inhibition, % at 10 µM; K562 CD11b/CD18 adhesion to fibrinogen, ATPlite luminescence; Mn2+ added to activate the integrin;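 active = primary inhibition of 50% or more at 10 µM, then 40% or more on retest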
# CYP2C19 inh: inhibitors of human CYP2C19. CYP2C19 Supersomes, luciferin-H EGE luminescence, 30 min. inhibition, % at 5 µM. 96,000 tested, 21% active;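 active = CYP2C19 inhibition above a set limit at 5 µM in the primary screen, cut at about 50% in these data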;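 note: plate controls were negative control wells for no effect and 2.5 mM tranylcypromine positive control for full effect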
# CYP2C9 inh: human CYP2C9 inhibition; CYP2C9 Supersomes, luciferin-H conversion, luminescence; 96,000 tested, 20% active; P11712; inhibition, % at 5 µM;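 active = blocking of liver enzyme CYP2C9 beyond about 50% at 5 µM, limit read from the data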
# Mac1 fbg enh: enhancers of human CD11b/CD18 binding to fibrinogen | K562 CD11b/CD18 adhesion to fibrinogen, ATPlite luminescence | AID 1499 | activation, % at 10 µM | P05107+P11215 | 93,000 tested, 0.07% active;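 active = 10 µM primary screen giving 50% or more activity, confirmed by 40% or more on retest at that dose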
# * = called active by the depositor; / = not tested or not shown. A selection: hits, their analogues and other compounds. The true share with any hit is near 28%.
SMILES,CYP2C19 act,CYP2C9 activ,CD11b adhes inh,CYP2C19 inh,CYP2C9 inh,Mac1 fbg enh
O=C(CN1CCN(c2ccccn2)CC1)Nc1ccccc1,0.4,0.7,5.6,56.0*,31.6,-4.0
CCOC(=O)C1CCN(C(=O)Cn2cc(C(=O)C3CC3)c3ccccc32)CC1,1.2,1.3,-0.9,-16.1,-30.0,-3.5
CS(=O)c1ccccc1COC(=O)Nc1cccc(Cl)c1 (configuration not stated),0.6,1.2,/,39.5,-20.9,/
c1nnn(C23CC4CC(CC(C4)C2)C3)n1,1,1.1,-20.4,-0.7,-14.1,3.0
CCN(CC)S(=O)(=O)c1ccc(OCC(=O)NCc2ccccc2)cc1,1,0.3,-0.4,-3.1,67.1*,3.6
CCOC(=O)c1c(-c2ccsc2)csc1N,0.4,0.8,2.5,62.6*,24.1,0.4
CC(=O)N(c1ccc(Cl)cc1)c1c[nH]c2ccccc12,0.1,0.3,-1.5,91.8*,69.6*,-5.5
O=C(NC(NC(=S)Nc1ccc(Cl)c(Cl)c1)C(Cl)(Cl)Cl)c1ccco1 (configuration not stated),0.3,0,/,72.2*,99.7*,/
O=C(NNc1cccc(Cl)n1)Nc1ccccc1Cl,0.6,1,/,37.6,1.5,/
CCOC(=O)Cn1c(CN(Cc2ccccc2)Cc2ccccc2)nc2c1c(=O)n(C)c(=O)n2C,0.2,0,-2.5,83.3*,98.9*,-3.1
Cc1ccccc1OCCn1c(=O)oc2ccccc21,0,0.3,13.0,98.8*,69.4*,-3.0
CC1CCc2c(sc(NC(=O)CSc3nnc(-c4ccccc4)o3)c2C#N)C1 (configuration not stated),/,/,17.1,/,/,3.7
CCOC(=O)N1CCN(C(=O)CS(=O)(=O)c2cn(Cc3cccc(F)c3)c3ccccc23)CC1,1.1,0.9,4.4,-8.4,9.0,1.9
Cc1c(NC(=O)NCCN2C(=O)C3C4C=CC(C4)C3C2=O)c(=O)n(-c2ccccc2)n1C (configuration not stated),1.1,1,-13.9,-9.8,-0.7,0.0
CCCCN1CCc2[nH]c(=S)[nH]c(=O)c2C1,/,/,/,/,/,-0.9
COc1cc(NC(=O)CSc2nc3ccccc3cc2Cc2ccccc2)cc(OC)c1,0.2,0.4,/,82.7*,64.4*,/
CCCSc1nc(C)c(-c2csc(C(C#N)=C3CCCC3)n2)cc1C#N,0.9,0.7,31.3,12.9,27.5,-5.0
O=C(Cc1ccccc1)NCCCN1CCN(CCCNC(=O)Cc2ccccc2)CC1,1.2,1.1,-3.0,-15.2,-11.0,3.4
COC(=O)C(C)Oc1ccc(=O)[nH]n1 (configuration not stated),1,1.1,1.1,-3.3,-7.2,1.7
CCOc1ccc2[nH]c(=O)c(CN(Cc3nnnn3Cc3ccco3)C3CCCCC3)cc2c1,0.3,0.8,-11.3,69.7*,24.7,9.6
COC(=O)c1cc2sc(Cl)cc2n1CC(=O)NCCC(C)C,0.8,1.1,2.2,16.2,-7.4,4.4
Cc1cc2ncn(C(=O)c3c(-c4ccccc4Cl)noc3C)c2cc1C,0.6,0.6,5.0,37.6,44.1,-3.3
Cn1c(SC2=CS(=O)(=O)c3ccccc32)nc2ccccc21,0.9,1.1,/,9.7,-8.0,/
O=C(CCc1ccccc1)NCc1ccccn1,0.9,0.9,3.3,12.3,10.6,-2.6
Cc1ccc(CNC(=O)Cc2csc(Nc3nc(=S)[nH]c4ccccc34)n2)cc1,0.4,0.2,/,64.9*,82.2*,/
SMILES,CYP2C19 act,CYP2C9 activ,CD11b adhes inh,CYP2C19 inh,CYP2C9 inh,Mac1 fbg enh
Cc1occc1-c1nnc(SCC(=O)Nc2ccccc2-c2ccccc2)n1C,0.2,0.2,-2.0,76.5*,76.1*,-4.4
O=C(CC(=O)N/N=C\c1c(Cl)cccc1Cl)NCc1ccccc1,0.1,0.6,/,86.2*,40.8,/
COc1ccccc1NC(=O)C1=C(C)Nc2nc(CCCO)nn2C1c1ccc2c(c1)OCO2 (configuration not stated),0.6,0.4,10.7,39.5,59.4*,0.4
CCn1cnc2sc(C(=O)N3CCN(Cc4ccc5c(c4)OCO5)CC3)c(C)c2c1=O,0.1,0.2,-10.2,85.2*,75.3*,-2.0
Cn1c(SCC(=O)NCc2ccc3c(c2)OCO3)nc2scc(-c3cccs3)c2c1=O,0.8,0.2,9.1,23.1,79.5*,9.0
COc1ccc2cc(S(=O)(=O)N3CCCCC3)ccc2c1S(=O)(=O)N1CCCCC1,0.8,0.5,31.0,25.0,51.7*,0.4
O=C(Cn1[nH]c(=O)c2ccccc2c1=O)N1CC=C(c2ccccc2)CC1,0.2,0.3,2.7,80.6*,67.1*,4.3
CC(=O)C1=C(C)NC(SCC(=O)Nc2nc3ccccc3s2)=C(C#N)C1c1ccc(Cl)cc1 (configuration not stated),/,/,96.6,/,/,-10.9
COc1ccccc1-c1cc(C(=O)N/N=C/c2ccc(C)s2)c2ccccc2n1,0.3,0,-0.3,74.9*,99.6*,-4.0
CCC(C)NC(=O)C1CCCN(S(=O)(=O)c2ccc(-n3cnnn3)cc2)C1 (configuration not stated),0.9,0.9,-1.3,9.0,13.6,-3.7
Cn1cccc1C(=O)c1ccc(Cl)cc1Cl,0.9,0.8,-0.8,13.0,17.4,-5.4
Cc1cc(OCC(=O)Nn2cnnc2)c(C)cc1Br,0,0.1,-7.5,98.7*,89.7*,-0.3
C=CCNS(=O)(=O)CC12CCC(CC1=O)C2(C)C (configuration not stated),0.9,1,-6.9,5.6,-3.9,4.0
CCOC(=O)c1sc(NC(NC(=O)c2ccco2)(C(=O)OC)C(F)(F)F)nc1C (configuration not stated),0.9,0.4,13.0,7.4,55.9*,-1.4
COC(=O)C1CCN(C(=O)c2sc3nc(-c4ccc(F)cc4)cn3c2C)CC1,0.6,0.4,0.4,38.7,62.0*,1.8
O=C(Cc1csc(Nc2nc(=S)[nH]c3ccccc23)n1)NCc1cccc(Cl)c1,0.7,0.2,/,31.3,82.8*,/
